Source: PubChem BioAssay AID1529 (NMMLSC, 2009)
Screen size: about 290,000 compounds; about 4,200 (1.4%) were called active. This is one part of a sample in which actives are shown more often than they occur. A number with no mark means an inactive call.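 How the source made its calls: active means binding response more than 3 SD above or below the average of its plate-row segment, actives on both sides; inconclusive means wells at one plate position flagged as instrument error; inactive means the rest.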

Biological target: Mitogen-activated protein kinase kinase kinase 3 (Homo sapiens) (UniProt Q99759)
Test: modulators of MEKK3-MEK5 PB1 binding, primary screen, biochemical, wildtype MEKK3, multiplex bead flow cytometry, Alexa488-MEK5 (AID 1529);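 further: Alexa488 bead fluorescence after subtracting the streptavidin-only scavenger bead signal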
Details: bead-based flow cytometry, Alexa488-MEK5 binding to MEKK3; at 10 µM; actives lie on both sides; 0 = blocked by unlabeled MEK5, 100 = vehicle

Mitogen-activated protein kinase kinase kinase 3 (Homo sapiens), sequence (Q99759 whole entry, looked up): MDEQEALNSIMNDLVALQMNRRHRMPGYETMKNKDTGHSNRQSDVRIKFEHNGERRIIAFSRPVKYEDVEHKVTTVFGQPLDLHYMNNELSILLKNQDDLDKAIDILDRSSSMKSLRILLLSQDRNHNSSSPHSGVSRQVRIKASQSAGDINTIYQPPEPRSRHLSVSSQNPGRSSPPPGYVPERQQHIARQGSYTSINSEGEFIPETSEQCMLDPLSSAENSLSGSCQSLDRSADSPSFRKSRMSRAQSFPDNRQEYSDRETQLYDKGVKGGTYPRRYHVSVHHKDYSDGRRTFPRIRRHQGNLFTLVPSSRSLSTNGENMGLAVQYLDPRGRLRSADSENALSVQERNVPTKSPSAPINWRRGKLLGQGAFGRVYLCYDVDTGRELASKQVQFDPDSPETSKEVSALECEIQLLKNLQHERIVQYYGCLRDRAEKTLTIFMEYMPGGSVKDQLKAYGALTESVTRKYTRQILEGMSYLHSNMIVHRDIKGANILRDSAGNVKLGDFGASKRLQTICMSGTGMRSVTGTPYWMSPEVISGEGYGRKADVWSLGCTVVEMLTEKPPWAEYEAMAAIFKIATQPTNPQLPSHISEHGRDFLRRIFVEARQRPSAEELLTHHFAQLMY

SMILES | binding response (% of control)
COc1ccc(/C=C/C(=O)OCC(=O)Nc2cccc(Oc3ccccc3)c2)c(OC)c1 | 106%
O=C(CCCOc1ccccc1)Nc1cccc(C(=O)O)c1 | 106%
CC(c1cccnc1)N(CCN(C)C)C(=O)Nc1ccc(Cl)c(Cl)c1 (stereo unspecified) | 96%
CCOc1ccccc1NC(=O)C1CCCN(S(=O)(=O)c2ccccc2)C1 (stereo unspecified) | 100%
CN(Cc1ccccc1)C(=O)c1ccc(COc2ccccc2)cc1 | 109%
C=CC1=C(C(=O)O)N2C(=O)[C@@H](NC(=O)/C(=N/OCC(=O)O)c3csc(N)n3)[C@H]2SC1 | 97%
CCCNC(=O)CCn1nc(-c2ccccc2)c2ccccc2c1=O | 94%
O=C(O)c1ccc(NC(=O)c2ccc(COc3ccc(Cl)cc3)o2)cc1 | 103%
CCS(=O)(=O)Nc1ccc(C2=NN(C(C)=O)C(c3cccs3)C2)cc1 (stereo unspecified) | 55%
CC1=NN(C(=O)CCCc2ccccc2)C(O)(C(F)(F)F)C1 (stereo unspecified) | 108%
CN(CC(=O)Nc1ccc(F)cc1)C(=O)c1ccc(-c2ccc(Cl)cc2)o1 | 105%
COc1ccccc1/C=C1\SC(=O)N(CCC(=O)N(C)C2CCS(=O)(=O)C2)C1=O (stereo unspecified) | 98%
CCc1nnc(NC(=O)CCN(c2ccc(C)cc2)S(=O)(=O)c2ccccc2)s1 | 108%
COc1cccc(OCC(=O)NNC(=O)c2cnccn2)c1 | 2% [inhibitor] (active)
COc1ccc(-c2csc(Nc3ccc(O)cc3)n2)cc1 | 95%
O=C(Nc1ccccc1N1CCN(C(=O)c2ccccc2)CC1)c1ccco1 | 100%
O=c1[nH]snc1-c1c(Cl)cccc1Cl | 105%
Cn1c(SCC(=O)N2CCCC2)nnc1-c1ccc2c(c1)OCO2 | 100%
CCOc1ccccc1C1C(C(=O)OC)=CN(C)C=C1C(=O)OC | 102%
CCc1noc(C)c1C(=O)N1CCCC(N2CCN(c3ccc(F)cc3)CC2)C1 (stereo unspecified) | 91%
COc1cc(CC(=O)N/N=C/c2ccccc2)c([N+](=O)[O-])cc1OC | 134% (active)
CCOC(=O)/C=C/c1ccc(C(F)(F)F)cc1S(=O)(=O)NC(C)(C)C | 100%
Cc1cc(C)c2nc(N(CCN(C)C)C(=O)/C=C/c3cccs3)sc2c1 | 101%
COc1ccc(Cl)cc1NC(=O)C(C)N1CCc2ccccc21 (stereo unspecified) | 100%

SMILES | binding response (% of control)
COc1ccc(C(=O)NCc2nnc(SCC(=O)NC3=NCCS3)n2C)cc1 | 71% [inhibitor] (active)
Cc1onc(-c2ccccc2Cl)c1C(=O)NCCn1ccc2ccccc21 | 98%
C=CCn1c(-c2ccc3[nH]c(C)c(C)c3c2)n[nH]c1=S | 105%
COCCNC(=O)c1ccccc1NS(=O)(=O)c1ccc(C)c([N+](=O)[O-])c1 | 101%
NS(=O)(=O)c1ccc(-c2ccc(/C=C3\SC(=O)NC3=O)o2)cc1 | 100%
CCCCCc1c(C)nc(N2CCN(Cc3ccc4c(c3)OCO4)CC2)[nH]c1=O | 98%
Cc1nnc(SCc2cccc(Cl)c2)n(N)c1=O | 98%
O=C(c1cccs1)N(Cc1cc2ccccc2[nH]c1=O)CC1CCCO1 (stereo unspecified) | 99%
O=C1C=CC(=O)N1c1ccc(N2CCCCC2)cc1 | 49% [inhibitor] (active)
Cc1cc(/C=C2/C(=N)N3C(=NC2=O)SN=C3S(C)(=O)=O)c(C)n1-c1ccccc1 | 96%
COc1ccc(S(=O)(=O)NC(C)c2ccccc2)cc1C(=O)N1CCCCC1 (stereo unspecified) | 103%
CCOC(=O)c1ccc(CS(=O)c2ccc(Cl)cc2)o1 (stereo unspecified) | 100%
CS(=O)(=O)N(CC(=O)N1CCOCC1)c1cccc(Cl)c1Cl | 102%
O=C(N/N=C/c1cccnc1)c1cc2ccccc2cc1O | 99%
COc1cccc2sc(N(CCCN(C)C)C(=O)CCS(=O)(=O)c3ccccc3)nc12 | 97%
CSCCC(Nc1ccc(S(=O)(=O)N2CCOCC2)cc1[N+](=O)[O-])C(=O)OCC(=O)N(C(C)C)C(C)C (stereo unspecified) | 98%
O=C(Nc1ccc(S(=O)(=O)Nc2ccccn2)cc1)c1ccccc1 | 97%
CS(=O)(=O)Nc1ccc(C2=NN(S(C)(=O)=O)C(c3cccs3)C2)cc1 (stereo unspecified) | 10% [inhibitor] (active)
O=C(CCNS(=O)(=O)c1cccs1)N1CCN(c2ccc(F)cc2)CC1 | 102%
Cc1cc2cc(CNC(=O)c3ccc(S(=O)(=O)N4CCOCC4)cc3)ccc2[nH]1 | 94%
CN(C)C(=O)CCC(=O)N1CCCCC1C(=O)Nc1ccc(Oc2ccccc2F)cc1 (stereo unspecified) | 105%
COC(=O)c1cc(NC(=O)c2ccco2)ccc1N1CCOCC1 | 95%
CN1CCN(C(=O)c2ccccc2NC(=O)COc2ccccc2Cl)CC1 | 101%
Cc1ccc(S(=O)(=O)N[C@@H](Cc2ccccc2)C(=O)N2CCC(C(=O)N[C@H](C(=O)O)C(C)O)CC2)cc1 (stereo partly specified) | 107%

SMILES | binding response (% of control)
COc1cc([N+](=O)[O-])ccc1NC(=O)CN1CCCC1 | 104%
COc1cc(-c2nnc(Cn3cc(C(F)(F)F)ccc3=O)o2)cc(OC)c1OC | 2% [inhibitor] (active)
O=C(Cc1ccccc1)Nc1cccc(NC(=O)c2ccccc2)c1 | 98%
O=C1Nc2ccc(Br)cc2/C1=N/N=C/C1=C(N2CCOCC2)C(=C\c2ccccc2)/CC1 | 45% [inhibitor] (active)
CC(=O)c1c(C)oc2ccc(NS(=O)(=O)c3ccc(C(=O)O)cc3)cc12 | 99%
CC(=O)C1=C(O)C(=O)N(c2ccc(Br)cc2)C1c1ccc([N+](=O)[O-])cc1 (stereo unspecified) | 98%
COc1ccc(C(=O)NCC(=O)N/N=C/c2ccc([N+](=O)[O-])o2)cc1OC | 133% (active)
CC(C)CCC(C)NC(=O)c1ccc2nccnc2c1 (stereo unspecified) | 61%
N#C/C(=C\C1=C(N2CCOCC2)C(=C\c2ccccc2)/CC1)C(=O)Nc1ccccc1F | 8% [inhibitor] (active)
CC1CCN(C2=NC(=O)/C(=C/c3cn[nH]c3-c3ccccc3)S2)CC1 | 130% (active)
Cc1cc(C)cc(N(CC(=O)N2CC=C(c3ccccc3)CC2)S(=O)(=O)c2c(C)noc2C)c1 | 112%
Cc1cc(C)nc(NS(=O)(=O)c2ccc(N3C(=O)C4CCCCC4C3=O)cc2)n1 (stereo unspecified) | 101%
CC1(OC(=O)C2CCCC2)C(=O)C=C2C=C(c3ccc(C#N)cc3)OC=C2C1=O (stereo unspecified) | 94%
COc1ccc(/C=C/c2c(-c3cccc(C)c3)oc3ccc(-c4ccc5c(c4)OCO5)cc23)cc1 | 94%
Cc1ccc(S(=O)(=O)/N=S(\C)C(C)C)cc1 (stereo unspecified) | 2% [inhibitor] (active)
CCOc1ccc(Nc2nc(Cl)nc(N3CCN(c4ccc(OC)cc4)CC3)n2)cc1 | 103%
Cn1ccnc1-c1nnn(-c2ccc(F)cc2)n1 | 95%
COc1ccccc1CC(=O)Nc1ccc(F)cc1F | 106%
Cc1ccc(SCC(=O)Nc2ncc(C)s2)cc1 | 100%
CCOC(=O)C1CN(S(=O)(=O)c2ccc(OC)cc2)c2cc(Cl)ccc2O1 (stereo unspecified) | 105%
CCC/C(O)=C1\C(=O)CC(C)(C)CC1=Nc1ccccc1OC | 102%
O=C(c1ccc(CS(=O)(=O)c2ccccc2)o1)N1CCN(c2ccccc2)CC1 | 102%
Cc1nnc(NC(=O)C(c2ccccc2)c2ccccc2)s1 | 98%
Cc1cccn2c(=O)c(/C=C3\SC(=S)N(CC(C)C)C3=O)c(NCCCOC(C)C)nc12 | 66%

SMILES | binding response (% of control)
COc1ccccc1CC(=O)Nc1ccc([N+](=O)[O-])cc1OC | 139% (active)
C/C=C/c1ccc(OCCCCN2CCC(C)CC2)c(OC)c1 | 69% [inhibitor] (active)
COC(=O)c1ccccc1NC(=O)C1(S(=O)(=O)c2ccc(Cl)cc2)CC1 | 102%
Cn1c(=O)c2sccc2n(Cc2ccc(Br)cc2)c1=O | 101%
Cn1c(=O)c2c(nc(N/N=C/c3cccs3)n2Cc2ccc(Br)cc2)n(C)c1=O | 131% (active)
CCOCCCN(C)C1CCN(C(=O)c2oc3ccccc3c2NC(=O)COc2cccc(C)c2)CC1 | 105%
O=C(Nc1ccc(O)cc1)c1ccc(NC(=O)c2ccco2)cc1 | 101%
O=C(O)C1CCN(c2ccc([N+](=O)[O-])cc2[N+](=O)[O-])CC1 | 49% [inhibitor] (active)
CSc1ncccc1C(=O)NC1CCCCCC1 | 102%
COc1cc2c(cc1OC)C(c1ccncc1)CC(=O)N2 (stereo unspecified) | 109%
COc1ccccc1N(CC(=O)N/N=C(\C)c1ccccc1O)S(=O)(=O)c1ccc(C)cc1 | 102%
COc1ccc2nc(Nc3nc4cc5c(cc4s3)OCCO5)sc2c1 | 137% (active)
Cc1nn(-c2ccccc2)c(Cl)c1C(=O)Nc1ccccc1 | 98%
O=C(Nc1ccc(S(=O)(=O)N2CCCCCC2)cc1)c1c(F)cccc1F | 101%
Cc1ccc(-c2nc(-c3ccncc3)no2)c(C)c1 | 102%
O=C(O)CC(Cc1ccccc1)C(=O)Nc1ccc([N+](=O)[O-])cc1 (stereo unspecified) | 128% (active)
O=C(/C=C/c1ccco1)NC(=S)Nc1ccccc1Br | 102%
COc1ccc(/C=N/Nc2nc(-c3ccc(C)cc3)c(C#N)c(=O)[nH]2)cc1 | 104%
O=C(Nc1ccc2oc(-c3ccc4ccccc4c3)nc2c1)c1cccs1 | 121%
COC(=O)CCc1sc(Nc2ccc(Br)cc2)nc1-c1ccc(OC)cc1 | 136% (active)
CC1CN(C(=O)c2ccccc2NS(=O)(=O)c2cccc([N+](=O)[O-])c2)CC(C)O1 (stereo unspecified) | 131% (active)
Cc1ccc(N2CCN(C3=NC(=O)/C(=C\c4cccs4)S3)CC2)cc1 | 98%
CCOC(=O)CC1(NC(=O)c2cc(COc3cncc(Cl)c3)on2)CCCCC1 | 103%
Cc1ccc(CNC(=O)C2CCCN2S(=O)(=O)c2ccc3c(c2)C(C)(C)C(=O)N3C)cc1 (stereo unspecified) | 104%
